# Shown are actives, neighbours in structure and some others; about 8.8% of the full set was active somewhere.
# HT1080 IDH1KD tx: qHTS for induction of synthetic lethality in tumor cells producing 2HG: qHTS for the HT-1080-IDH1KD cell line. actives 2% (n = 360,000). Potency, µM (doses to about 46.1 µM), inactives show at the top dose activity, negative = toxicity, hits mostly cytotoxic. HT-1080 IDH1 knockdown viability, ATP luminescence, 48 h. AID 686971, 2013;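 note: potency is the fitted concentration of half-maximal effect; 0% = DMSO wells and -100% = cell-free medium wells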
#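 Cytotoxicity counter-line: IDH1KD HT-1080, 48 h, CellTiter-Glo. Curves classed by r2, magnitude and activity.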
# KB-V1 cytotox: qHTS assay for MDR1-selective chemotherapeutics: Primary screen using the drug-selected MDR subline cells KB-V1; KB-V1 MDR cells viability, CellTiter-Glo, 72 h; Potency, µM (series often up to 46.1 µM), actives largely listed as cytotoxic; actives 3.4% (n = 400,000); note: potency is the fitted concentration of half-maximal effect; nearly all actives have a fitted effect of over 60% in size
#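 KB-V1 MDR subline cells in DMEM (phenol-red free, 10% FBS) exposed to compounds in qHTS concentration series for 72 h at 37 degrees C. Viability read by CellTiter-Glo luminescence; concentration-effect curves fitted after normalization and correction.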
# IL1B secr inh: qHTS for Inhibitors of Inflammasome Signaling: IL-1-beta AlphaLISA Primary Screen | THP-1 LPS/ATP IL-1B secretion, AlphaLISA, 16 h; stronger effect = lower value | activity change, % at 57.5 µM | actives 4.7% (n = 360,000) | AID 743279, 2014; in the data active = activity change below about -50%; inconclusive = mostly about -30% to -49%
#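 Secreted IL-1B measured by AlphaLISA bead assay after 16 h compound exposure of THP-1 cells; compounds (final up to 57.5 uM) added 1 h before LPS (250 ng/mL) and ATP (1.25 mM) stimulation; lower signal means less secretion.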
# HT1080-NT tox: qHTS for induction of synthetic lethality in tumor cells producing 2HG: qHTS for the HT-1080-NT fibrosarcoma cell line. HT-1080-NT fibrosarcoma viability, CellTiter-Glo ATP luminescence, 48 h. Potency, µM (top dose mostly 46.1 µM), inactives show top-dose activity, negative = less viability, hits mostly cytotoxic. actives 1.6% (n = 360,000). AID 686970, 2013;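 note: NT is the 2HG producing partner of a matched IDH1 knockdown line; potency is the fitted concentration of half-maximal effect; 0% = DMSO-treated cells and -100% = media-only wells without cells; nearly all actives have a fitted effect of over 55% in size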
#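 Viability of the 2HG-overproducing fibrosarcoma line after 48 hours of compound exposure at 37 degrees C was determined by luminescence with CellTiter-Glo, and concentration-effect curves were then fitted and categorized.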
# KB-3-1 cytotox: qHTS assay for MDR1-selective chemotherapeutics: Primary screen using the parental adenocarcinoma cell KB-3-1. KB-3-1 viability, CellTiter-Glo ATP luminescence, 72 h. Potency, µM (highest dose often 46.1 µM), usual class: cytotoxic. actives 1.4% (n = 400,000); note: potency is the fitted concentration of half-maximal effect; nearly all actives have a fitted effect of over 60% in size
#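 Multi-concentration cytotoxicity screen in KB-3-1 cells grown in DMEM lacking phenol red with 10% FBS. After 72 h at 37 °C with compound, ATP-dependent luminescence was recorded.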
# * marks the source's active call; other numbers are inactive results; i = inactive; ? = inconclusive; · = no result given; [ ] = remark or other dose. Unless noted, calls come from the whole dose curve; as a rule, active = well fitted curve in the direction sought with a large enough effect; inconclusive = small, poorly fitted or top-dose-only effect, or another doubt; inactive = no such curve, though single readings can be large; an effect the other way counts as inactive or inconclusive. Unless noted, % is set by controls: 0 for no effect and ±100 for the full control effect.
SMILES,HT1080 IDH1KD tx,KB-V1 cytotox,IL1B secr inh,HT1080-NT tox,KB-3-1 cytotox
Cc1ccc(C)c(C(=O)CN2C(=O)NC3(CCc4ccccc43)C2=O)c1 (stereo not drawn),3%,i,4,-5%,i
CC1=C(C(=O)OC2CCCC(C)C2)C(c2ccccc2)NC(=O)N1 (stereo not drawn),7%,i,-8,0%,i
Nc1cc(Cl)ccc1CN1C(=O)c2ccccc2C1=O,1%,i,16,?,i
O=C(C=Cc1ccccn1)c1ccccc1O,-15%,?,-94*,0%,?
COc1ccc(Nc2nc3ccccc3n2C)cc1,-24%,i,-2,5%,i
CCN(CC)c1nc2ccccc2c(N)c1-c1ccccc1,?,?,-27,?,?
Cn1c(N)c(C(=O)COC(=O)c2ccc3c(c2)C(=O)N(c2ccc(Cl)cc2)C3=O)c(=O)n(C)c1=O,21%,i,-12,7%,i
Cc1nn(-c2ccccc2)c(C)c1/C=N/NC(=O)CSc1nc2ccccc2c(=O)n1-c1ccc(Br)cc1,13µM*,23µM*,20,21µM*,?
CCn1ncc(C2=NOC(C(=O)NCc3ccc(Cl)cc3)C2)c1C (stereo not drawn),6.3µM*,4.6µM*,55,4.5µM*,2.3µM*
O=C1C=C(NCc2ccccc2)c2ccccc2C1=O,4.6µM*,?,-101*,3.7µM*,?
Cc1occc1-c1nnc(SCC(=O)NCc2ccco2)n1CC(C)C,2%,i,15,3%,i
Cc1cc(C)nc(-n2nc(C)c(Sc3ccc(F)cc3)c2N)n1,5µM*,?,-11,4µM*,i
C=CCn1c(N2CCCCCC2)nc2c1c(=O)n(C)c(=O)n2C,8%,16µM*,12,-3%,i
Cc1ccc(S(=O)(=O)N(C)C)cc1NC(=S)NC(=O)C12CC3CC(CC(C3)C1)C2,1%,?,42,3%,3.3µM*
COc1ccc(C(=O)Nc2ccc(Cl)c(S(=O)(=O)Nc3ccccc3OC)c2)cc1,?,2.3µM*,-1,-3%,?
CC(C)OC(=O)c1cc(NC(=S)Nc2ccc([N+](=O)[O-])cc2)cc(C(=O)OC(C)C)c1,21µM*,?,-101*,?,?
COc1ccccc1N1CCN(C(=O)CN(CCc2ccccc2)S(C)(=O)=O)CC1,13%,9.2µM*,1,4%,i
O=C(COC(=O)CCSc1ccccc1)Nc1cc(F)ccc1F,8%,i,15,5%,i
CCC(C)(C)C1CCC2(CC1)NC(=O)N(CC(=O)N1CCN(C(=O)c3ccco3)CC1)C2=O (stereo not drawn),18%,i,-4,9%,i
S=C(NCc1ccccc1)N1CCN(C(=S)NCc2ccccc2)CC1,7%,?,-8,1%[9.24 µM],i
COc1ccccc1NC(=O)c1ccccc1C(=O)O,9%,i,19,14%,i
CCCSc1nc(-c2ccc(OC)cc2)cc(-c2ccccc2OC)c1C#N,·,?,·,·,i
CCn1c(=N)n(CC(=O)c2ccc(OC)c(OC)c2)c2ccccc21,?,13µM*,2,2%,i
O=C1N/C(=N\N=C\c2cccnc2)SC1Cc1ccc(SC(F)F)cc1 (stereo not drawn),23µM*,4.1µM*,107,?,?
Cn1c2c(c(=O)n(C)c1=O)C(c1ccc(Br)cc1)C(C#N)=C(N)N2 (stereo not drawn),-3%,i,13,-2%,i
SMILES,HT1080 IDH1KD tx,KB-V1 cytotox,IL1B secr inh,HT1080-NT tox,KB-3-1 cytotox
O=C(NCCSCc1c(F)cccc1Cl)Nc1ccccc1,-1%,i,-75*,3%,i
O=C(CNc1cc(S(=O)(=O)N2CCCC2)ccc1OCC(F)(F)F)Nc1ccc(SC(F)F)cc1,-27%,i,-68*,-27%,i
COCCn1c(SCC(=O)NC2CC2)nc2ccccc21,0%,i,19,6%,i
O=c1c(-c2ccco2)nc2ccccc2n1C(CCc1ccccc1)c1nc2ccccc2[nH]1 (stereo not drawn),-17%,i,-19,?,i
O=C(NC(=S)N1CCCCC1CO)c1cc(Br)ccc1Cl (stereo not drawn),18%,i,-14,15%,i
Cc1ccc2c(c1)c(N=O)c(O)n2Cc1ccc(Cl)cc1,2%,?,-73*,-13%,i
CCCCNCC#CCOc1cc(C)ccc1C(C)C,-1%,i,-70*,-18%,i
CSc1nc2ccccc2n1Cc1c(Cl)cccc1Cl,?,?,-3,-18%,i
COc1cc(/C=N/Nc2nc3c(c(=O)n(C)c(=O)n3C)n2Cc2ccccc2)ccc1OC(=O)c1ccco1,1%,9.2µM*,?,0%,?
CCCCSCCCNC(=O)C1CCN(Cc2nc(-c3ccc(CC)cc3)oc2C)CC1,·,i,·,·,i
CN(CCCN(Cc1ccc(Cl)cc1)c1ccc(Br)cn1)C(=S)NCCCc1cnc[nH]1,·,i,·,·,?
Cn1nccc1C(=O)Nc1ccc2c(c1)OCO2,-4%,i,-16,-3%,i
O=C(C1CCN(Cc2cc(Cl)ccc2O)CC1)N1CCN(Cc2ccccc2)CC1,-23%,10µM*,-6,-12%,?
CCOC(=O)C1=NN(C(C)=O)C2C(=O)N(CC)C(=O)C12 (stereo not drawn),-1%,i,21,3%,i
O=C(Nc1cccc(C(F)(F)F)c1)c1scc2c1OCCO2,-5%,i,10,-8%,i
O=C(Cc1cccc2ccccc12)Nc1c(F)cccc1F,2%,i,-20,7%,i
CCN(CC)/C(N)=N/c1nc(C)cc(C)n1,-1%,i,38,3%,i
C/C(=N\NC(=O)c1cc(-c2ccncc2)nc2ccccc12)c1ccc(N2CCOCC2)cc1,10µM*,i,12,21µM*,i
CC(NC(=O)Nc1nnc(C(F)(F)F)s1)(C(F)(F)F)C(F)(F)F,3.3µM*,i,-62*,7.3µM*,13µM*
COc1ccc(S(=O)(=O)NNC(=O)c2cc3ccccc3o2)cc1,16%,i,6,-1%,i
Cc1ccc(C(=O)Nc2ccc(S(=O)(=O)N3CCOCC3)cc2)cc1,-3%,i,-15,-11%,i
Cc1ccc(NC(=O)CSc2nc3ccccc3nc2N2CCCC2)cc1,-9%,?,-10,-11%,18µM*
